In ChEMBL document CHEMBL1961873, “Compounds: GSK PKIS; Assays: Nanosyn kinase panel” (2012):

Key:
[1] = tested on: Epidermal growth factor receptor (Homo sapiens), P00533 [T790M]; conditions: at 1 µM
[2] = tested on: Epidermal growth factor receptor (Homo sapiens), P00533 [L858R,T790M]; conditions: at 0.1 µM
[3] = tested on: Epidermal growth factor receptor (Homo sapiens), P00533 [L858R,T790M]; conditions: at 1 µM
[4] = biological target: Ephrin type-A receptor 2 (Homo sapiens) (UniProt P29317); conditions: at 0.1 µM
[5] = biological target: Ephrin type-A receptor 2 (Homo sapiens) (UniProt P29317); conditions: at 1 µM
[6] = biological target: T1, Ephrin type-A receptor 3 (Homo sapiens) (UniProt P29320); conditions: at 0.1 µM
T1 sequence (whole entry): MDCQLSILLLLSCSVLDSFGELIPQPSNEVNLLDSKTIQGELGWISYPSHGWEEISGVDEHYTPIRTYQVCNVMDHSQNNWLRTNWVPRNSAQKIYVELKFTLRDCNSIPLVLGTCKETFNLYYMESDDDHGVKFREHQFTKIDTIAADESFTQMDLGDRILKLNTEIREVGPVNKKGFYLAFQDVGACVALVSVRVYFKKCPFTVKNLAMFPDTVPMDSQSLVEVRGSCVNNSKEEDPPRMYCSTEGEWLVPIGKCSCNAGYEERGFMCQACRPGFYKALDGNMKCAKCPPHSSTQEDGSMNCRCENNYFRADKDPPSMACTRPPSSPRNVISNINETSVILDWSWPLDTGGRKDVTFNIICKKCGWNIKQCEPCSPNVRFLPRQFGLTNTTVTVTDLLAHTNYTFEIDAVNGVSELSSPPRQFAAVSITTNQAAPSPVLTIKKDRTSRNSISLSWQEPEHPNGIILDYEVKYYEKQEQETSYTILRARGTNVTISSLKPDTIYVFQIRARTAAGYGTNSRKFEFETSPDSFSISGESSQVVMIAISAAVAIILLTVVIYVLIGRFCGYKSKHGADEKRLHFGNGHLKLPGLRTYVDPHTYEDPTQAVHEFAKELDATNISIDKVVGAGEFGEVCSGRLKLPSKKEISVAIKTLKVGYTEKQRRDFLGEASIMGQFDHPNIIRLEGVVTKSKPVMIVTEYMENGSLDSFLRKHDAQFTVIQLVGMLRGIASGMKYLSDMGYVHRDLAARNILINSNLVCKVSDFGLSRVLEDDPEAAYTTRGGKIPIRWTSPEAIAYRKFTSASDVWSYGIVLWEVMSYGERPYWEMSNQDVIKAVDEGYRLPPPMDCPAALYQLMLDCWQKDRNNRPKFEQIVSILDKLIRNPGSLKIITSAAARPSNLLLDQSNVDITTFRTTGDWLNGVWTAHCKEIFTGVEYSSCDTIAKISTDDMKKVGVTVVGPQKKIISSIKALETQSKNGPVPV

[7] = biological target: T1, Ephrin type-A receptor 3 (Homo sapiens); conditions: at 1 µM
[8] = biological target: Ephrin type-A receptor 4 (Homo sapiens) (UniProt P54764); conditions: at 0.1 µM
[9] = biological target: Ephrin type-A receptor 4 (Homo sapiens) (UniProt P54764); conditions: at 1 µM
[10] = biological target: T2, Ephrin type-B receptor 2 (Homo sapiens) (UniProt P29323); conditions: at 0.1 µM
T2 sequence (whole entry): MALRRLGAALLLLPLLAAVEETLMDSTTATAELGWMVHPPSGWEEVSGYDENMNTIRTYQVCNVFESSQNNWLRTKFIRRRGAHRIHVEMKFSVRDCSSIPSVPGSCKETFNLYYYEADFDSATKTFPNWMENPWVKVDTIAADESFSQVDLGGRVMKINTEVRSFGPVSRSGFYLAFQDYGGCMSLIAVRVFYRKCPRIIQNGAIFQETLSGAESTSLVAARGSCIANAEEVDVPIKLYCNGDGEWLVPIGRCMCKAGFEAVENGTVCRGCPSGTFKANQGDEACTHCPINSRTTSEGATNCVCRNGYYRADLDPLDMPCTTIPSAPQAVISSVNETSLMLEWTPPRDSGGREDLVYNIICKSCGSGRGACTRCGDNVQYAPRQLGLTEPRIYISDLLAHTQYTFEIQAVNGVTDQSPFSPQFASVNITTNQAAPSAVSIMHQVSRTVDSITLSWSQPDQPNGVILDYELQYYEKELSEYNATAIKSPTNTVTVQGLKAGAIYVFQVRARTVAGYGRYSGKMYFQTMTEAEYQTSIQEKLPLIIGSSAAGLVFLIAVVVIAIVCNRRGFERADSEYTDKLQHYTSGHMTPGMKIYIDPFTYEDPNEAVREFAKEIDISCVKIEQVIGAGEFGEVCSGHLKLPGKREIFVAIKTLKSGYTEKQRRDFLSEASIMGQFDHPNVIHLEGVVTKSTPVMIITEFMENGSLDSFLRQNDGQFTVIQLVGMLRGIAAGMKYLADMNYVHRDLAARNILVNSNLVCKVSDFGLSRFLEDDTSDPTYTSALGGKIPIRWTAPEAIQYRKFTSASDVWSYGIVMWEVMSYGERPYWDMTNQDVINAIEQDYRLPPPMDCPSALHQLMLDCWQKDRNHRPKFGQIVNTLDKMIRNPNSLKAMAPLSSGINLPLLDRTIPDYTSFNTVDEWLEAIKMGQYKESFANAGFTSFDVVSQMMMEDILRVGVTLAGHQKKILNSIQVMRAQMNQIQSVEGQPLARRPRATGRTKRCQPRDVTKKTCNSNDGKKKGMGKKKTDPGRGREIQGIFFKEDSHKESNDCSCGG

[11] = biological target: T2, Ephrin type-B receptor 2 (Homo sapiens); conditions: at 1 µM
[12] = biological target: T3, Ephrin type-B receptor 3 (Homo sapiens) (UniProt P54753); conditions: at 0.1 µM
T3 sequence (whole entry): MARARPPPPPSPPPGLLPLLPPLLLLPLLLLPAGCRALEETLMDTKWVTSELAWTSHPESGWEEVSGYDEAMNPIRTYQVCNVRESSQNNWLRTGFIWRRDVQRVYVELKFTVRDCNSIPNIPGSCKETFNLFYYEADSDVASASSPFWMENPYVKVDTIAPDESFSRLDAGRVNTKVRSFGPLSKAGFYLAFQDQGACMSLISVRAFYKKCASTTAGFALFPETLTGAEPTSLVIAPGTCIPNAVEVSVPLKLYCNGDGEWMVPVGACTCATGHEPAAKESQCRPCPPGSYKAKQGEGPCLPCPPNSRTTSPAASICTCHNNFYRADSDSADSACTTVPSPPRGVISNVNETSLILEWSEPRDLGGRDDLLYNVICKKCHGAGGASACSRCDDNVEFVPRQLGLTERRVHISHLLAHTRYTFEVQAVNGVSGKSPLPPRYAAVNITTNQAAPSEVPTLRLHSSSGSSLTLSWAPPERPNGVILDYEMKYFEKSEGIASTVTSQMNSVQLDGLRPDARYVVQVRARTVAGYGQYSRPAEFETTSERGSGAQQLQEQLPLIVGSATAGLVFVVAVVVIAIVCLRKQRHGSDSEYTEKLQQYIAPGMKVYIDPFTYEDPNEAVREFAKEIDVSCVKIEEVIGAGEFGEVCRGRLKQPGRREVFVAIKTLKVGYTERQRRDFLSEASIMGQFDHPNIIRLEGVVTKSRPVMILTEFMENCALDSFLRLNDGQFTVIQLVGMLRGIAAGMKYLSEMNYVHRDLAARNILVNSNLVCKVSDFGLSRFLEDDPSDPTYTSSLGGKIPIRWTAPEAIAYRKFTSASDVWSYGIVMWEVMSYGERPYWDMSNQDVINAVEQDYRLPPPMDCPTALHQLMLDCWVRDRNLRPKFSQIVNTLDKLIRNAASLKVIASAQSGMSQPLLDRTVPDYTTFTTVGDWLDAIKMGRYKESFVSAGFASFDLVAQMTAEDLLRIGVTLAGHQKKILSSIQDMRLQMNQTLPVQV

[13] = biological target: T3, Ephrin type-B receptor 3 (Homo sapiens); conditions: at 1 µM
[14] = biological target: T4, Ephrin type-B receptor 4 (Homo sapiens) (UniProt P54760); conditions: at 0.1 µM
T4 sequence (whole entry): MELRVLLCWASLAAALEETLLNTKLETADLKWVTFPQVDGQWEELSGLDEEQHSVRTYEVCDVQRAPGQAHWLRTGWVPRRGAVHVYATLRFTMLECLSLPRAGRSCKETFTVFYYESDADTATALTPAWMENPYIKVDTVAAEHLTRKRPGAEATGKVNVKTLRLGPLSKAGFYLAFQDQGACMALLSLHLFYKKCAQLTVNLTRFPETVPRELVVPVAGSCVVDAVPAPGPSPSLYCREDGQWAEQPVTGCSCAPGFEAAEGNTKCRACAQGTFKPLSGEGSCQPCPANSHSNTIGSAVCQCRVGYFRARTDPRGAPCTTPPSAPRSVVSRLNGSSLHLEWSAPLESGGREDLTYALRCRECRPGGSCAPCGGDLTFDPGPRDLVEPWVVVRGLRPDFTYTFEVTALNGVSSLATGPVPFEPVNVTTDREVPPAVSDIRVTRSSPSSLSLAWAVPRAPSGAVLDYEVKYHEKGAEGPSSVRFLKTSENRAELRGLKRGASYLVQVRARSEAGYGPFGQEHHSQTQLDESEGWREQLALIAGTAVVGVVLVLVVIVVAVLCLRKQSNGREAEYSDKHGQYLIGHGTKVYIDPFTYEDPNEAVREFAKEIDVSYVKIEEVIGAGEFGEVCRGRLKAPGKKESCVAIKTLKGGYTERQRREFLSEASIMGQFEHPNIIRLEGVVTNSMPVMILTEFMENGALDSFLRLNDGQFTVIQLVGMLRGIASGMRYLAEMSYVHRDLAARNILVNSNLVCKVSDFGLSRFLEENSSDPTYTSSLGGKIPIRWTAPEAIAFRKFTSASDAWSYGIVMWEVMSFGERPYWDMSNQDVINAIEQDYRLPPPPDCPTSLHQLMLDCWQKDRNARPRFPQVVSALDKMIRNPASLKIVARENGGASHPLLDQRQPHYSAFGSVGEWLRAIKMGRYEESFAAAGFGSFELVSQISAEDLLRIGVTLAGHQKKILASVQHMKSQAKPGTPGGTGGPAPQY

[15] = biological target: T4, Ephrin type-B receptor 4 (Homo sapiens); conditions: at 1 µM
[16] = biological target: Receptor tyrosine-protein kinase erbB-2 (Homo sapiens) (UniProt P04626); conditions: at 0.1 µM
[17] = biological target: Receptor tyrosine-protein kinase erbB-2 (Homo sapiens) (UniProt P04626); conditions: at 1 µM
[18] = biological target: Receptor tyrosine-protein kinase erbB-4 (Homo sapiens) (UniProt Q15303); conditions: at 0.1 µM
[19] = biological target: Receptor tyrosine-protein kinase erbB-4 (Homo sapiens) (UniProt Q15303); conditions: at 1 µM
[20] = biological target: Tyrosine-protein kinase Fer (Homo sapiens) (UniProt P16591); conditions: at 0.1 µM;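 further: reported figures are averaged percent inhibition of FER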

Sequence of Epidermal growth factor receptor (Homo sapiens), P00533 [L858R,T790M] (P00533 whole entry T790M/L858R, looked up): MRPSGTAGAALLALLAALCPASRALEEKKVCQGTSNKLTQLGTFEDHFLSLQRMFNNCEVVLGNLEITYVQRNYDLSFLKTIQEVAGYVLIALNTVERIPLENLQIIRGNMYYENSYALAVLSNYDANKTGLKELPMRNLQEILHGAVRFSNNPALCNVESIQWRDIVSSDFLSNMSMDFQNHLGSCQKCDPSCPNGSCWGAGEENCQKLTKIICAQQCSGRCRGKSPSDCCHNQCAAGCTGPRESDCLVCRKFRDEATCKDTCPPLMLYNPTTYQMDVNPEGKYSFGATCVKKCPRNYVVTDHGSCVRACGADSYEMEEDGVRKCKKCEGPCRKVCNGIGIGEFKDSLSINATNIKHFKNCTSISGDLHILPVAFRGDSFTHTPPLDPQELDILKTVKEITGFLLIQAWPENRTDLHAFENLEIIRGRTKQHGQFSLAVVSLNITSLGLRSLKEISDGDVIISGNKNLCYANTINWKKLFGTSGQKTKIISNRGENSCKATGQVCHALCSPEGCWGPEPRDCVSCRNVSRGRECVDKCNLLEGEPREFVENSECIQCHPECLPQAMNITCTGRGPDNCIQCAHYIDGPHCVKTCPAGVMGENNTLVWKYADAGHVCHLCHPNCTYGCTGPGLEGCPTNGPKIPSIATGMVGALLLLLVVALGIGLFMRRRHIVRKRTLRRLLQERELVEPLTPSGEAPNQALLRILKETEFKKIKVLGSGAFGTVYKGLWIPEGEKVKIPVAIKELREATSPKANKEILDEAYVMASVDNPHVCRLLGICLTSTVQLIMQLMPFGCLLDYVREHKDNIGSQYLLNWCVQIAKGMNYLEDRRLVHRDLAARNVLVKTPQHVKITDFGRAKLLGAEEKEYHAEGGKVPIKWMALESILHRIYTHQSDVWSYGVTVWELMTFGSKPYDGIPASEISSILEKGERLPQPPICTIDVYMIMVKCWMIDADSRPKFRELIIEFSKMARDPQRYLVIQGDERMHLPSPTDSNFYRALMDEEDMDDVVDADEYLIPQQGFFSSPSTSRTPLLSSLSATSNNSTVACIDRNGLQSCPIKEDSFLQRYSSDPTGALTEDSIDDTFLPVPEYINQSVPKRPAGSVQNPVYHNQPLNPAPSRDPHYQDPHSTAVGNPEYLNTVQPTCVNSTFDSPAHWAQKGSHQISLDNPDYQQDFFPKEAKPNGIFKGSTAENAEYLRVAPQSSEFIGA
Sequence of Epidermal growth factor receptor (Homo sapiens), P00533 [T790M] (P00533 whole entry T790M): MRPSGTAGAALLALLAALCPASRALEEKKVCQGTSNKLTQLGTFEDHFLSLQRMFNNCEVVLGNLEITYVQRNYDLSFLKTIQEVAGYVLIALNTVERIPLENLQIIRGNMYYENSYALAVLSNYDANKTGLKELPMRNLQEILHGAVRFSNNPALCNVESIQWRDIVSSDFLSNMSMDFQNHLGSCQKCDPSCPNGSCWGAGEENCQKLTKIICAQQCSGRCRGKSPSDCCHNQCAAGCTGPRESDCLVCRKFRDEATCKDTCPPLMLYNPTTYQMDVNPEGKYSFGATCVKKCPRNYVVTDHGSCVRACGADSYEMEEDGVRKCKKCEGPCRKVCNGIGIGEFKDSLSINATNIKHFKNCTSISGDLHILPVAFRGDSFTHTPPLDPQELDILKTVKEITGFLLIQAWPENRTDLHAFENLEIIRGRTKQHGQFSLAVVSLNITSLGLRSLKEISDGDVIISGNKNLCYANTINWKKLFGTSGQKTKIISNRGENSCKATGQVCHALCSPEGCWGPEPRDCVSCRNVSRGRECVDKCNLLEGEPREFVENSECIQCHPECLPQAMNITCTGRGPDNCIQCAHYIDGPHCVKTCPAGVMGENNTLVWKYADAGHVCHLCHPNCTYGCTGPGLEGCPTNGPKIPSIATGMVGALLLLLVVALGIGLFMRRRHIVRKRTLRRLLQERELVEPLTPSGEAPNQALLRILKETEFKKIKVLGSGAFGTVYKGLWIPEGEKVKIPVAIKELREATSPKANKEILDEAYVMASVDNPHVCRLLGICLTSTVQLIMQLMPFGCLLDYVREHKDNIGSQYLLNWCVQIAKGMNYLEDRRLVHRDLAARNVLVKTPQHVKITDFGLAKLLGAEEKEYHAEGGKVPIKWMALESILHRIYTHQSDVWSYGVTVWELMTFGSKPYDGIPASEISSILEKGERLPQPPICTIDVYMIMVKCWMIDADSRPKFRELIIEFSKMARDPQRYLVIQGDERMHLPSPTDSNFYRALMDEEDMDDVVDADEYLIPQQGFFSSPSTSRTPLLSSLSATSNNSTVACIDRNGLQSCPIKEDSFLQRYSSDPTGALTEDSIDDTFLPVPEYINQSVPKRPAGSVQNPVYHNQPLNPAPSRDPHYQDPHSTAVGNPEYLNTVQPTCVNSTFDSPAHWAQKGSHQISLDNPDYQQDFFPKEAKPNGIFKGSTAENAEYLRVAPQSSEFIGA
Sequence of Ephrin type-A receptor 2 (Homo sapiens) (P29317 whole entry): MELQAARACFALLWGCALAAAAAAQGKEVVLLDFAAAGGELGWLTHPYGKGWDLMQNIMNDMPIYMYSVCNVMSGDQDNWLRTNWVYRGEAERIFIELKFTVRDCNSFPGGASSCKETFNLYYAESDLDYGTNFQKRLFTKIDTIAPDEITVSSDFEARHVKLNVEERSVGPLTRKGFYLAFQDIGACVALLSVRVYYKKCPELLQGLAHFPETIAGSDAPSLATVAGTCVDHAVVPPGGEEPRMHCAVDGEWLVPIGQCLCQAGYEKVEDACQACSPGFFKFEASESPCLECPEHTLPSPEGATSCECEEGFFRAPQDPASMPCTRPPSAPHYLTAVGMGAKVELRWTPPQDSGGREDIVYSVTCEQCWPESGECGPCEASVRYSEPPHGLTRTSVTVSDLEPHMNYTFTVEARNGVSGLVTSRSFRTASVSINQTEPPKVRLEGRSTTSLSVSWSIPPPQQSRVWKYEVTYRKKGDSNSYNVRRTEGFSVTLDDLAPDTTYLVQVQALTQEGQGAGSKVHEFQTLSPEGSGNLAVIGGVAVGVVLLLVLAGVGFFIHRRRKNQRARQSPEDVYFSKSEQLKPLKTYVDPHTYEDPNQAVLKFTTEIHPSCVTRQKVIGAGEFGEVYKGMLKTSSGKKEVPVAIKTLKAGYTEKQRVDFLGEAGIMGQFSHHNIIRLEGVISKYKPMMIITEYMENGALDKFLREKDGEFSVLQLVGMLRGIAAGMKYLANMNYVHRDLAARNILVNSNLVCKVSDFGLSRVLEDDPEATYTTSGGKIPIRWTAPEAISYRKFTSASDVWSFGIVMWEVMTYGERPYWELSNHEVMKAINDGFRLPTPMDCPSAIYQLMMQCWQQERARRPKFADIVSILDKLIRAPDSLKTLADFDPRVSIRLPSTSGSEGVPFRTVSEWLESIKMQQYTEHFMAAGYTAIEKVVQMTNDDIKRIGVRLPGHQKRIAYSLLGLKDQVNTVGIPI
Sequence of Receptor tyrosine-protein kinase erbB-2 (Homo sapiens) (P04626 whole entry): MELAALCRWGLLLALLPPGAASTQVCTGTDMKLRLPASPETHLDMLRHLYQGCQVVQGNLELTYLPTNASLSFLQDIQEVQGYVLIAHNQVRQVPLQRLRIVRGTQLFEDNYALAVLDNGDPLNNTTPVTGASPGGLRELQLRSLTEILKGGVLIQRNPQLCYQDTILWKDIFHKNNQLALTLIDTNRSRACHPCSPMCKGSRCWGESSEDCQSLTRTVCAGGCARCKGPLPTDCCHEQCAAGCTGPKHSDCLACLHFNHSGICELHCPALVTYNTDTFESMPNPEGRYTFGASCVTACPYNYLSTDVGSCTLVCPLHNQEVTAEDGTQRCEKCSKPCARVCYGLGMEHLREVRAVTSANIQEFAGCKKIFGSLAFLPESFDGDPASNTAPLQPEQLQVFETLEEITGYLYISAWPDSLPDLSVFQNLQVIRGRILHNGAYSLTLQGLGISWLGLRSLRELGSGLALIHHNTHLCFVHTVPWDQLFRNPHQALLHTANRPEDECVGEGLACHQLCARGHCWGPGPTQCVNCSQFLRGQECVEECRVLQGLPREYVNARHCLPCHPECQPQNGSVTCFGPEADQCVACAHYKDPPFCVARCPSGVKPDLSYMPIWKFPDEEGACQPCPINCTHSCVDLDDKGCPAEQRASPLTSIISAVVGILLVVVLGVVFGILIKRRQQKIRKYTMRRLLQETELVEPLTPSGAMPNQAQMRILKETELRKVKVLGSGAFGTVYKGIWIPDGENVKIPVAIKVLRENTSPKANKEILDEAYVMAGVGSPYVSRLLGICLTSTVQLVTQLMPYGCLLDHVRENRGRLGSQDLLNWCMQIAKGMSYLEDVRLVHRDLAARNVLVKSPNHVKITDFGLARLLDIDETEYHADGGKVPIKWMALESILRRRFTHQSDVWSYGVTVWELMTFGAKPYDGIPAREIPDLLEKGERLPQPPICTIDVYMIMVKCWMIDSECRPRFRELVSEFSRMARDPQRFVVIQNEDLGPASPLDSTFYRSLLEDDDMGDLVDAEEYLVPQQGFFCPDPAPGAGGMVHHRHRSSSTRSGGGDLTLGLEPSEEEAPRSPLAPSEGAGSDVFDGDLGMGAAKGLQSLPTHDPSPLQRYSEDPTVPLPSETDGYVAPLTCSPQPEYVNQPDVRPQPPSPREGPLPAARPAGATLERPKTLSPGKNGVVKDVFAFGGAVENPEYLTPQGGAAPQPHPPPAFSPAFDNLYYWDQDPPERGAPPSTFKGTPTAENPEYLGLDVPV

| Compound | inhibition [1] [%] | inhibition [2] [%] | inhibition [3] [%] | inhibition [4] [%] | inhibition [5] [%] | inhibition [6] [%] | inhibition [7] [%] | inhibition [8] [%] | inhibition [9] [%] | inhibition [10] [%] | inhibition [11] [%] | inhibition [12] [%] | inhibition [13] [%] | inhibition [14] [%] | inhibition [15] [%] | inhibition [16] [%] | inhibition [17] [%] | inhibition [18] [%] | inhibition [19] [%] | inhibition [20] [%] |
| --- | --- | --- | --- | --- | --- | --- | --- | --- | --- | --- | --- | --- | --- | --- | --- | --- | --- | --- | --- | --- |
| CCOc1nccc2c1nc(-c1nonc1N)n2CC | 5.62 | -0.04 | 4.96 | 2.57 | 1.93 | 2.43 | 6.98 | 11.7 | -8.98 | 9.96 | 13.1 | 1.72 | 2.82 | 2.78 | 0.5 | 3.01 | 9.5 | 6.98 | 18 | 5.59 |
| Nc1nccc(-c2c(-c3ccc(F)cc3)nn3cc(C(F)(F)F)ccc23)n1 | 2.37 | -0.45 | 1.18 | 0.62 | -0.02 | 0.75 | -0.28 | 2.89 | 5.34 | -9.27 | 5.83 | -0.56 | 3.25 | 0.18 | 1.91 | 2.01 | 3.5 | 2.34 | 11.4 | 5.04 |
| NS(=O)(=O)c1cccc(Nc2cc(-c3ccc(F)cc3)n[nH]2)c1 | 3.89 | 0.96 | 2.35 | 0.44 | 0.73 | 4.22 | 4.16 | 8.18 | 10 | 5.43 | 10.6 | 3.94 | 2.26 | 0.66 | 3.57 | 1.6 | 6.2 | 5.56 | 11.3 | 5.3 |
| Cc1cc(-c2ccccn2)cc(C)c1/C=C/c1cncc(-c2nn[nH]n2)c1 | 1.45 | -2.34 | 3.4 | 0.59 | 2.96 | 3.5 | 4.9 | 6.16 | 17.3 | 5.94 | 12.8 | 2.22 | 4.35 | 1.86 | 4.98 | -0.2 | 8.13 | 8.8 | 21.3 | -0.04 |
| Nc1nccc(C#Cc2cncnc2Nc2ccc(OCc3cccc(F)c3)c(Cl)c2)n1 |  |  |  | 0.65 | 1.27 | 1.8 | 3.27 | 6.14 | -0.84 | 9.67 | 7.89 | 5.26 | 4.02 | 1.01 | 2.68 | -1.45 | -8.09 | 14.2 | 24.8 | 2.1 |
| Cc1ccc(C(=O)NC2CC2)cc1-c1ccc2[nH]ncc2c1 | -3.14 | -2.32 | -5.63 | -1.76 | -1.67 | -6.73 | -6.53 |  | -8.91 |  | -4.6 | -8.95 | -5.96 | -2.42 | -0.31 | -5.76 | -4.83 |  |  | -2.95 |
| [O-][S+]1CCN(Cc2ccc(-c3ccc4ncnc(Nc5ccc(OCc6ccccc6)c(Cl)c5)c4c3)o2)CC1 |  |  |  | -3.15 | -2.96 | -1.64 | -1.69 | 2.8 | 3.82 | 6.04 | 5.17 | 0.63 | 1.88 | -0.7 | -0.05 | 37.5 | 72.6 | 69.6 | 84.3 | -2.55 |
| CN(C)CCCn1c(-c2nonc2N)nc2cnccc21 | 4.68 | -0.67 | 3.5 | 0.86 | 0.27 | 4.17 | 5.42 | 4.85 | 3.54 | 3.03 | 5.68 | 5.3 | 2.05 | 3.38 | 2.2 | 5.72 | 4.73 | 17.3 | 16.3 | 1.8 |
| CN(C)C(=O)O[C@@H]1CN[C@@H](C#Cc2cc3ncnc(Nc4ccc(OCc5cccc(F)c5)c(Cl)c4)c3s2)C1 |  |  |  | -0.17 | 1.05 | 5.64 | 1.99 | 1.85 | -8.34 | 0.71 | -1.82 | 2.5 | -1.81 | 1.64 | 3.64 | -1.37 | 27.1 | 107 | 130 | 0.75 |
